Data reported in PubChem BioAssay AID1508600 (Functional Genomics Laboratory (NCATS/FGL), 2020).
About 3,700 (7%) of roughly 53,000 sequences were called active. The sample as a whole holds a higher share of actives than the screen did. Values without a mark were called inactive.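 Rule for the calls: active = gene knockdowns whose robust z-score for IL-1 alpha signal is at least 2 or at most -2, so actives lie on both sides; inactive = the rest.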

assay: Components of the Cytosolic LPS Sensing Pathway: Gene Identification via Genome-wide siRNA Screen; conditions: RAW264.7 macrophages, IL-1a HTRF, actives lie on both sides, screened at 100 nM (by protocol), cells primed 5 h with Pam3CSK4 first;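 note: robust z of the log signal after scaling to non-targeting control siRNA wells of the plate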
Procedure, shortened: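 IL-1a HTRF of supernatants after 24 hour LipidA transfection of Pam3CSK4-primed (5 hours) RAW264.7 cells, 48h post-siRNA transfection (100 nM). Scores: percent of plate negative-control median, then log-based robust z-score.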

Q: For GGUGUCUGACUUUAAGAAGTT against Foxred1, which z-score is on record?
A: -0.247

Q: For GGUUCAGAUCCACAGCCAGTT against Asic2, which z-score is on record?
A: -2.12 (active)

Q: Which z-score does the source give for GGCUUUCCAGAAGACAGAATT against Cyp2s1 here?
A: 0.469

Q: With GGCACAUGAUCCUUAAUUUTT against Pfkfb3 as the sequence, how does the z-score read?
A: 0.0397

Q: Which z-score does the source give for CGAAUGACCUCGAUAGCUGTT against Gm5082 here?
A: 0.195

Q: With GGAGCAACUAAUGAAGAAATT against Dnajc22 as the sequence, how does the z-score read?
A: -0.064

Q: Which z-score does the source give for GGAUUUUGGCCAAAUUGGUTT against Slc25a30 here?
A: -2.08 (active)

Q: For GGACAAUUCAGAGUGAUAGTT against Mog, which z-score is on record?
A: -2.21 (active)

Q: For GGAACAAGGCUUUUUCCACTT against Olfr481, which z-score is on record?
A: 0.566

Q: For GGAGCCAAGUGUGAUUACATT against Pias3, which z-score is on record?
A: 6.29 (active)

Q: Which z-score does the source give for CGUGUUCUAUGAUGGUAAUTT against Selenoo here?
A: -0.197

Q: With GACAAGUUCUCAAGUAUCCTT against 1110006O24Rik as the sequence, how does the z-score read?
A: -2.02 (active)

Q: Which z-score does the source give for GGACCUUCCUACGAGAAAATT against Tm2d2 here?
A: 0.0894

Q: Which z-score does the source give for “GGACUUCGUGAACAAGAUCTT against Grin2b” here?
A: -0.439

Q: Which z-score does the source give for GCCUUCUGGCAAGAAUCUUTT against Krtap9-3 here?
A: 1.21

Q: With GGUGUUAACAAAAUGUACCTT against Phyh as the sequence, how does the z-score read?
A: 2.54 (active)

Q: Which z-score does the source give for GGCAGAUUGUGAAAAAACUTT against Slc9a6 here?
A: -0.503

Q: With CCAUAGUGUAUCUGACUGGTT against Iqsec1 as the sequence, how does the z-score read?
A: -0.135

Q: Which z-score does the source give for GGUAAAAAGGGUGUGUACUTT against Pdzk1 here?
A: 0.00178

Q: With GCCAAUAGUAACCAGCCAGTT against Prkab1 as the sequence, how does the z-score read?
A: -2.07 (active)

Q: For GACAGCAACGUGAAAUUAGTT against Xlr, which z-score is on record?
A: -0.828

Q: For CCAAAAGGUUCGAGUUUCATT against Padi4, which z-score is on record?
A: 1.57

Q: For GCCACUUGUGCUAAGCUGUTT against Ager, which z-score is on record?
A: -0.768

Q: Which z-score does the source give for GAUUUGAGACCCAGAUCAUTT against Gzmm here?
A: 2.08 (active)

Q: With CCUGAAGGGUCUGGCAAAATT against Zfp804a as the sequence, how does the z-score read?
A: 0.66

Q: For CCAAGUCUUUGCCUACGUGTT against Dsn1, which z-score is on record?
A: 2.39 (active)

Q: Which z-score does the source give for GGCCAGUCCAAAGACCAUCTT against Hsd3b7 here?
A: 1.95

Q: For GCCACUCUUAGUGCUAACUTT against Tctn3, which z-score is on record?
A: -1.25

Q: With GGAACUUUAUGUCUCCUACTT against Lrrc56 as the sequence, how does the z-score read?
A: -0.988

Q: For GGCUUGUUUUGCCCAGAUGTT against Olfr398, which z-score is on record?
A: -2.94 (active)

Q: With GGGUUGAAAGAGCUUGCCATT against Vmn1r198 as the sequence, how does the z-score read?
A: -2.56 (active)

Q: Which z-score does the source give for GGACUUAUUAUGUGAGUGUTT against Ncbp2 here?
A: 0.555

Q: For GGAUGUUUGGACAUCAUUUTT against 2610002M06Rik, which z-score is on record?
A: 0.204

Q: With GGAAGACUUCGUGUUGACATT against Proz as the sequence, how does the z-score read?
A: 0.223

Q: Which z-score does the source give for GGAUACGAUUGAACGGCUGTT against Rac3 here?
A: -0.566

Q: Which z-score does the source give for GGUGGCUCUCCAAGUUCUATT against Uchl4 here?
A: -0.279

Q: Which z-score does the source give for “GGCCAUCCAAGCAUGAGUUTT against Rbfa” here?
A: 1.37

Q: For GGAGGAGUUUGACUUCGACTT against Alox12, which z-score is on record?
A: -0.109

Q: Which z-score does the source give for GGGAGACGGCGAGGUUUUATT against Arl6ip4 here?
A: 2.89 (active)

Q: For GGCACUGGCAGGAAAUUACTT against Alg6, which z-score is on record?
A: -1.52

Q: For CCCUUUCAUUGUGCAUUAATT against Hdhd2, which z-score is on record?
A: -2.22 (active)

Q: With GCUACAAGACUUUUACCAGTT against Tnfsf18 as the sequence, how does the z-score read?
A: -0.0821

Q: Which z-score does the source give for GCAAAUUAGGCUCUUAUCCTT against 4930402H24Rik here?
A: -0.333

Q: For GGUCAAAGUUAUGCAAUGUTT against Rp9, which z-score is on record?
A: -2.02 (active)

Q: Which z-score does the source give for GGUUUCAUGAAAGAGGAGCTT against Cbs here?
A: -0.926

Q: Which z-score does the source give for GGCUUUUCUGGCUAUCCACTT against Anxa7 here?
A: -0.774

Q: With GGCUUUUAAGUUCUUCCAGTT against Ptbp3 as the sequence, how does the z-score read?
A: 2.44 (active)

Q: For CCAAGGGUUAAGUCUUCAUTT against Zranb1, which z-score is on record?
A: 0.738

Q: Which z-score does the source give for CCUUUUUCGAAAAAUCAGGTT against Lyst here?
A: -0.39

Q: With GGGAACAGAAGUUGUGAGATT against Gulp1 as the sequence, how does the z-score read?
A: 1.5

Q: With GGAGCAUCACUCUUAACAUTT against Krt71 as the sequence, how does the z-score read?
A: 1.58

Q: Which z-score does the source give for GCAACACGGCGGAAUAAAGTT against Washc1 here?
A: -0.336

Q: With GGAACAGACAGAGAACACATT against Tgm6 as the sequence, how does the z-score read?
A: 2.54 (active)

Q: Which z-score does the source give for GGUAUGGAUGCUUGAGAAATT against Ccdc77 here?
A: -1.15

Q: Which z-score does the source give for “GGUAGUGAAAAUGAAGAGUTT against Gtf2h1” here?
A: 0.892

Q: For GGAACACCAUGAAGAAGACTT against Gabarap, which z-score is on record?
A: -0.147

Q: Which z-score does the source give for CGUGAUCGUGCGUUCCAACTT against Chrnb4 here?
A: 3.11 (active)

Q: Which z-score does the source give for GGUACUUUCGGACUCAGUUTT against Ipp here?
A: -0.0605

Q: With GGUCUGGAUGCUUUAGAAUTT against Fam114a1 as the sequence, how does the z-score read?
A: -0.373

Q: Which z-score does the source give for GGCCUUAGAACAAGGAAUATT against Cdk7 here?
A: -0.769

Q: Which z-score does the source give for GGUGACUGACAGCUGCCAATT against Prima1 here?
A: 0.0318

Q: With CGAUUUCCCAAGUUAUUACTT against Nxf1 as the sequence, how does the z-score read?
A: -2.26 (active)

Q: Which z-score does the source give for GCAGGUUAUGGUCAUAUUUTT against Zfp646 here?
A: 0.583

Q: For GCCUCCUAGUAUUUACAUGTT against Ube2j2, which z-score is on record?
A: 0.8

Q: Which z-score does the source give for GGUAUAGCUACCAUUUUUCTT against Ggct here?
A: -1.05

Q: With GGGAGAUGCAACAACAAGATT against Epx as the sequence, how does the z-score read?
A: -0.847

Q: With GCUUUGGCUCAAAGCACGUTT against Mcm3 as the sequence, how does the z-score read?
A: 1.93

Q: With AUGGAAUCCAGUAUAGAGCTT against Cep44 as the sequence, how does the z-score read?
A: 0.713

Q: Which z-score does the source give for GGGAAGUUAUAAUGGAAGUTT against Rps15a here?
A: 2.46 (active)

Q: With AUGUAUUGAGUCAGGCAUCTT against Olfr243 as the sequence, how does the z-score read?
A: 2.32 (active)

Q: Which z-score does the source give for GGAAGACAACUGUUGUGGCTT against Dagla here?
A: -0.54

Q: With GGCAGAUUCAGAAUUGUCUTT against Il17a as the sequence, how does the z-score read?
A: -2.58 (active)

Q: For CCGACAUUCAACAAGAUUUTT against Mta1, which z-score is on record?
A: -0.092

Q: Which z-score does the source give for GGCAUGAAACCUCCAAAGCTT against 1520401A03Rik here?
A: 0.643

Q: With GGUUAGAGGAAAGGUUUAUTT against Htr1f as the sequence, how does the z-score read?
A: 5.07 (active)

Q: Which z-score does the source give for GGGCUACACUUCUGUCUACTT against Nanos3 here?
A: -1.26

Q: Which z-score does the source give for GGUGAUCGUGGUGUGGAACTT against Extl2 here?
A: 0.941

Q: With GCUUUCCUAGACAAUCUAUTT against Arhgap19 as the sequence, how does the z-score read?
A: 0.0654

Q: With GCACCAUUUGAGUUUUUCUTT against Vmn1r8 as the sequence, how does the z-score read?
A: -0.578

Q: For CCUACUCGUGUCGUGAUAATT against Rxrb, which z-score is on record?
A: -0.841

Q: Which z-score does the source give for GGAAAAAUUUAGACAGCACTT against Csrp2 here?
A: 0.132

Q: With GCUGAAGGGUCUCGUAUUGTT against Hes2 as the sequence, how does the z-score read?
A: 0.262

Q: Which z-score does the source give for GGUGUUACAGAUGUACCGATT against Nfkbid here?
A: 0.0859

Q: Which z-score does the source give for GGUCAUUCACAAGUCCUUUTT against Serpinb6b here?
A: 0.863

Q: Which z-score does the source give for GGGUUAAACCACAUAUCCATT against Spata9 here?
A: -1.06

Q: Which z-score does the source give for GGAAUUCACAUUUGACUGUTT against Irx3os here?
A: 0.31

Q: With CCAAAUGUAGCGGAACUGATT against Rsu1 as the sequence, how does the z-score read?
A: 0.195

Q: For GGAGCUGUUUUUCCACUCCTT against Phlda2, which z-score is on record?
A: -0.337

Q: Which z-score does the source give for GGAAAUAGAGGAAAGAGAATT against Rbm17 here?
A: -0.235

Q: For GGAGCAGAUACAGAAGAUCTT against Pfdn2, which z-score is on record?
A: -1.21

Q: Which z-score does the source give for GGUGCUUUUUUUGGAUCAATT against Olfr507 here?
A: -1.05

Q: With ACUCAGUCAUUAAAGAGUGTT against G430095P16Rik as the sequence, how does the z-score read?
A: 0.447

Q: With CGGACUCAGUCAUCAUUGCTT against Atf7 as the sequence, how does the z-score read?
A: -1.46

Q: Which z-score does the source give for GCAUGAUUACCCAUUUCAATT against Tax1bp1 here?
A: 0.334

Q: Which z-score does the source give for GGUGAAGACCAUCUUGACCTT against Clcnkb here?
A: -1.74

Q: For GCUUGUAUUGCUUGUCUUUTT against Olfr172, which z-score is on record?
A: 1.89

Q: With CCUUUAAAGGGCAUAUUCATT against Clip1 as the sequence, how does the z-score read?
A: 1.46

Q: Which z-score does the source give for GGAAGAAGUCAGAUGUGGATT against Radil here?
A: -0.315

Q: For GGCCAAAGCUGAUAUGACATT against Ankef1, which z-score is on record?
A: 2.23 (active)

Q: Which z-score does the source give for GCAAAGGUUCUAGUUGAUATT against Cct2 here?
A: -0.585

Q: With GCCUUGGCUGAAACUCUCATT against Cybb as the sequence, how does the z-score read?
A: 0.612

Q: Which z-score does the source give for GGGAGAACAGCGACAAACATT against Cbfb here?
A: 1.82

Q: With GGCUCAAAGUUUUCAGAGATT against Kctd14 as the sequence, how does the z-score read?
A: -0.0155

Q: For CCAUUCUCAGGCAAAUACUTT against Pid1, which z-score is on record?
A: 2.11 (active)

Q: Which z-score does the source give for GGUGUAUGUCACCCUGACCTT against Sag here?
A: -0.617

Q: Which z-score does the source give for GGACCUGGAGUAUAUGCUGTT against Mgat4f here?
A: -0.611

Q: Which z-score does the source give for GCAAAUUCUCGGUGUCAAATT against Ezh2 here?
A: -1.04
